Experiment [1] is described as follows: antimalarial activity against Dd2 strain (AID 2302;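 active means growth inhibition above 50% at the single 2 µM test dose, taken to imply half-maximal potency below 2 µM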;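 further: 0% = DMSO untreated growth and 100% = chloroquine plus artemisinin killed control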). Conditions: P. falciparum Dd2 in RBCs, LDH growth readout, 72 h; at 2 µM; stronger effect = higher value.
A short description of experiment [2]: HepG2 cytotoxicity, primary screen, cytotoxicity control for P. falciparum antimalarial project, cell-based, ATP luminescence (AID 2303;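 active means inhibition above 50%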;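 further: 0% = DMSO wells and 100% = digitonin-killed cells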). Conditions: HepG2 viability, 24-48 h, at 10 µM, stronger effect = higher value.
Experiment [3] has as its target L-lactate dehydrogenase (Plasmodium falciparum (isolate CDC / Honduras)) (UniProt Q27743). Description: PfLDH activity inhibition – cell lysate, 3D7 strain, counter-screen for P. falciparum growth inhibition project (AID 2304).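 Further: 0% = vehicle and 100% = reference inhibitor.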 Conditions: P. falciparum 3D7 crude extract, LDH APAD/NBT absorbance; at 2 µM; stronger effect = higher value. In general terms: Counterscreens check selectivity or assay interference.

Experiment [4] in a line: inhibition of 3D7 malaria parasite growth – strain 3D7 (AID 2306).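 Further: 0% = DMSO wells and 100% = chloroquine plus artemisinin control wells.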 Conditions: P. falciparum 3D7 erythrocytic growth, LDH absorbance, 72 h; at 2 µM; stronger effect = higher value.
The target of experiment [5] is Calcium-dependent protein kinase 1 (Plasmodium falciparum (isolate 3D7)) (UniProt P62344). Description: PfCDPK1 kinase inhibitors, biochemical, TCAMS library (AID 1159585; cut-off not given, nearly all actives have IC50 up to about 0.98 µM;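 further: inhibitors leave more ATP so luminescence rises with inhibition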). Conditions: recombinant PfCDPK1, Kinase-Glo ATP depletion luminescence. For orientation: Kinase-Glo measures the ATP left after a reaction by luminescence.
Sequence of Calcium-dependent protein kinase 1 (Plasmodium falciparum (isolate 3D7)) (P62344 whole entry, looked up): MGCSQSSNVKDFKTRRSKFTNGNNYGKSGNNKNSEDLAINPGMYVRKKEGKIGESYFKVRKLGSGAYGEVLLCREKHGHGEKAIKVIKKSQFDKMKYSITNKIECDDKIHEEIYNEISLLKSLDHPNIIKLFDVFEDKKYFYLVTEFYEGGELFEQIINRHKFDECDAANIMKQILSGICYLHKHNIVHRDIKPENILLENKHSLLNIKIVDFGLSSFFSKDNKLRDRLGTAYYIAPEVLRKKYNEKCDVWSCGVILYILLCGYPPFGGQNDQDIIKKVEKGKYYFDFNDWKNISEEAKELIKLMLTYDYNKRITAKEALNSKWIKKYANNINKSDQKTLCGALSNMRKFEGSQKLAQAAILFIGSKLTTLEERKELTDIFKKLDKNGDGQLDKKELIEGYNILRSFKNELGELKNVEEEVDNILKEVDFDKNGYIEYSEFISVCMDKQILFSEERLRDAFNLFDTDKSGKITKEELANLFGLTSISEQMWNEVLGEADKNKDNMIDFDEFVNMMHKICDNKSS
Experiment [6] deals with Plasmodium falciparum protein kinase 6 (PK6, PF3D7_1337100) (UniProt Q8IDW1). Description: PfPK6 kinase inhibitors, biochemical, TCAMS library (AID 1159586). Conditions: recombinant PfPK6, Kinase-Glo ATP depletion luminescence.
Sequence of Plasmodium falciparum protein kinase 6 (PK6, PF3D7_1337100) (Q8IDW1 1-305): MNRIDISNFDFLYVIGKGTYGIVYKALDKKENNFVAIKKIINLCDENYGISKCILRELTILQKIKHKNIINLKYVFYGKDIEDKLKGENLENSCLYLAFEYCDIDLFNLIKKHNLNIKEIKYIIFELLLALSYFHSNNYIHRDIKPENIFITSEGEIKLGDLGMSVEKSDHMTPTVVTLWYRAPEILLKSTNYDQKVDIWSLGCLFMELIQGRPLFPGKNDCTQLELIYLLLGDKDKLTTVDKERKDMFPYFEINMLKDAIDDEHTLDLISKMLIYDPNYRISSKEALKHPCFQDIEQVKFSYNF
The target in experiment [7] is Protein kinase 7 (PK7), Plasmodium falciparum 3D7 (PF3D7_0213400) (UniProt Q7YTF7). Description: inhibition of Plasmodium PK7 catalytic activity – biochemical, TCAMS antimalarial set, Kinase-Glo luminescence (AID 1159587). Conditions: recombinant PfPK7, Kinase-Glo ATP depletion luminescence.
Sequence of Protein kinase 7 (PK7), Plasmodium falciparum 3D7 (PF3D7_0213400) (Q7YTF7 1-343): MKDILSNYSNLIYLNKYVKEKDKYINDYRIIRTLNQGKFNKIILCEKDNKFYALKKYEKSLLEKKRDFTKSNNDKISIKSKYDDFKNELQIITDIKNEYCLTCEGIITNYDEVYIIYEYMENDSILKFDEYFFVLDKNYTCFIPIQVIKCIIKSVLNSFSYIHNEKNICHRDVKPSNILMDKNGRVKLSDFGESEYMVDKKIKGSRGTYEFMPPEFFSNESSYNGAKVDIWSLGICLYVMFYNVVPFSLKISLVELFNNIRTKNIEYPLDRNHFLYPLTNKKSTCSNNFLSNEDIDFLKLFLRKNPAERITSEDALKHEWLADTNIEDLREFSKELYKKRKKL
Experiment [8] deals with Calcium-dependent protein kinase 4 (Plasmodium falciparum (isolate 3D7)) (UniProt Q8IBS5). Description: PfCDPK4 kinase inhibitors, biochemical, TCAMS library (AID 1159588; cut-off not given, nearly all actives have IC50 up to about 0.91 µM). Conditions: recombinant PfCDPK4, Kinase-Glo ATP depletion luminescence.
Sequence of Calcium-dependent protein kinase 4 (Plasmodium falciparum (isolate 3D7)) (Q8IBS5 whole entry, looked up): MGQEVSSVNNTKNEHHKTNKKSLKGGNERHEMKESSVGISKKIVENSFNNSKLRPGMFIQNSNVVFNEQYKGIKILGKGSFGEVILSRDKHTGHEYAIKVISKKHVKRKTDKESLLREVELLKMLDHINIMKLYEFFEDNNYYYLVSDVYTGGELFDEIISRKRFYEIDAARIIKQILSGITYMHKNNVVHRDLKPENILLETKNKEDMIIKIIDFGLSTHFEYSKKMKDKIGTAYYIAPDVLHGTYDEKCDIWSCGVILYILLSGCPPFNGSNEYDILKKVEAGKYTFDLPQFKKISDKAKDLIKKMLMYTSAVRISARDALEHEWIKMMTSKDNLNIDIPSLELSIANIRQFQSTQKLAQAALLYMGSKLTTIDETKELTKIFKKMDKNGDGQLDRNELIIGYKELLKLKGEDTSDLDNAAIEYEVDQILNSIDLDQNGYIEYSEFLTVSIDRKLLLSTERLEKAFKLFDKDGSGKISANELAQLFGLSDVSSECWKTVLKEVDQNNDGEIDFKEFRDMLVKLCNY

Values without a mark were called inactive. For part of these data: Entries with a potency or affinity are not part of this list. Calls of active or inactive are those of the source. Unless noted, how the calls were made is not given here.

Sequence of L-lactate dehydrogenase (Plasmodium falciparum (isolate CDC / Honduras)) (Q27743 whole entry, looked up): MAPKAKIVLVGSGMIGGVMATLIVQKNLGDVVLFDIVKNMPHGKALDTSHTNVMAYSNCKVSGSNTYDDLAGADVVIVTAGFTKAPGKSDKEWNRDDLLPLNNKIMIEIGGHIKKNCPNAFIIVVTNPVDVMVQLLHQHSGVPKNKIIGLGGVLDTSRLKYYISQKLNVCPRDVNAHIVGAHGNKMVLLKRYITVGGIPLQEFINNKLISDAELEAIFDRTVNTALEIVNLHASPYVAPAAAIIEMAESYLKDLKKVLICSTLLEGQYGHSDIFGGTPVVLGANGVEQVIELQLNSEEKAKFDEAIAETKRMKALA

One may read the inhibition as the drop in the measured response relative to a control, in per cent. Consider `CC(C)CC1c2[nH]c3ccccc3c(=O)c2CN1C(=O)OC(C)(C)C` (stereo not drawn), for which the growth inhibition was 96% (active) in experiment [1] and 97% (active) in experiment [4]. Moreover, the inhibition in experiment [2] was 2%; in experiment [3], -4%. Besides, the result in experiment [5], in experiment [6], in experiment [7] and in experiment [8] was inactive.

With `CC(=O)N[C@@H]1c2cc(C(C)=O)ccc2OC(C)(C)[C@@H]1O`, the growth inhibition in experiment [1] was 3%; in experiment [4] it was 97% (active). The results for the inhibition in experiment [2] and in experiment [3] were 15% and -3%, respectively. In addition, the result in experiment [5], in experiment [6], in experiment [7] and in experiment [8] was inactive.

For `O=S(=O)(NCCN1CCCC1)c1ccc(-c2ccc(CNCc3ccsc3)cc2)cc1`, the figures for the growth inhibition in experiment [1] and in experiment [4] were 36% and 95% (active), respectively. The figures for the inhibition in experiment [2] and in experiment [3] were 44% and -5%, respectively. Moreover, the result in experiment [5], in experiment [6], in experiment [7] and in experiment [8] was inactive.

For the compound `COc1ccc2nccc([C@@H](O)CN3CCC(NCc4cc5c(Cl)cc(Cl)cc5[nH]4)CC3)c2c1`, the growth inhibition in experiment [1] is 86% (active); in experiment [4], 101% (active). In addition, the inhibition in experiment [2] was 93% (active); in experiment [3], 4%. Moreover, the outcome in experiment [5], in experiment [6], in experiment [7] and in experiment [8] was inactive.

Consider `O=C(NC1CCCc2ccccc21)C1CCCN(C(=O)c2ccc(O)c(-c3ccc(Cl)c(Cl)c3)c2)C1` (stereo not drawn), for which the results for the growth inhibition in experiment [1] and in experiment [4] were 54% (active) and 88% (active), respectively. Also, the inhibition is -3% in experiment [2] and -8% in experiment [3]. Moreover, the outcome in experiment [5], in experiment [6], in experiment [7] and in experiment [8] was inactive.

On to `CCc1c(CCNCCCCCCNCCc2ccc(OC)c(OC)c2CC)ccc(OC)c1OC`, for which the growth inhibition was 1% in experiment [1] and 100% (active) in experiment [4]. The values for the inhibition in experiment [2] and in experiment [3] were 58% (active) and 0%, respectively. For the same compound, the outcome in experiment [5], in experiment [6], in experiment [7] and in experiment [8] was inactive.

On to `CC(=O)NCCCCC1NC2(C(=O)N(Cc3ccc(C(C)(C)C)cc3)c3ccccc32)C2C(=O)N(C3CCCCC3)C(=O)C12` (stereo not drawn), for which the results for the growth inhibition in experiment [1] and in experiment [4] were 71% (active) and 91% (active), respectively. Further, the inhibition in experiment [2] was -2%; in experiment [3], -3%. Moreover, the result in experiment [5], in experiment [6], in experiment [7] and in experiment [8] was inactive.

Turning to `COc1ccccc1Nc1nc(C)cc(NCc2ccc(-n3ccnc3)cc2)n1`, the growth inhibition in experiment [1] is 10%; in experiment [4] it was 90% (active). Further, the inhibition in experiment [2] was 5%; in experiment [3], -2%. Moreover, the outcome in experiment [5], in experiment [6], in experiment [7] and in experiment [8] was inactive.

`C[C@H](Cc1ccc(OCCCOc2ccc(C[C@@H](C)NC[C@H](O)c3cccc(Cl)c3)cc2)cc1)NC[C@H](O)c1cccc(Cl)c1`: the figures for the growth inhibition in experiment [1] and in experiment [4] were 92% (active) and 99% (active), respectively. Further, the inhibition is 99% (active) in experiment [2] and 0% in experiment [3]. Also, the result in experiment [5], in experiment [6], in experiment [7] and in experiment [8] was inactive.

`CCn1ncc(Cl)c1CN(C)S(=O)(=O)c1ccc(Br)cc1`: the growth inhibition was 70% (active) in experiment [1] and 90% (active) in experiment [4]. Also, the inhibition was 9% in experiment [2] and 4% in experiment [3]. Also, the outcome in experiment [5], in experiment [6], in experiment [7] and in experiment [8] was inactive.

Turning to `COc1ccc(CCNCCCCCCNCCc2ccc(Cl)cc2)c(Cl)c1OC`, the growth inhibition is 4% in experiment [1] and 101% (active) in experiment [4]. Also, the inhibition in experiment [2] is 88% (active); in experiment [3], 5%. Moreover, the result in experiment [5], in experiment [6], in experiment [7] and in experiment [8] was inactive.

For the compound `CCCCN(C(=O)c1ccccc1C)c1nnc(-c2ccccc2C)s1`, the growth inhibition in experiment [1] is 94% (active); in experiment [4], 92% (active). Also, the inhibition was 10% in experiment [2] and 2% in experiment [3]. Also, the result in experiment [5], in experiment [6], in experiment [7] and in experiment [8] was inactive.

Consider `Cc1nc(-c2cccc(Nc3nccc(NCC(O)c4cccc(F)c4)n3)c2)cs1` (stereo not drawn), for which the growth inhibition in experiment [1] is 59% (active); in experiment [4], 98% (active). Besides, the figures for the inhibition in experiment [2] and in experiment [3] were 39% and 1%, respectively. The result in experiment [5], in experiment [6], in experiment [7] and in experiment [8] was inactive.

Regarding `COC(=O)c1ccc(N2CCN(CCCCNC(=O)c3ccc(NC(=O)c4ccc(Cl)cc4)cc3)CC2)c(OC)c1`, the results for the growth inhibition in experiment [1] and in experiment [4] were 1% and 82% (active), respectively. Also, the figures for the inhibition in experiment [2] and in experiment [3] were 11% and 3%, respectively. For the same compound, the result in experiment [5], in experiment [6], in experiment [7] and in experiment [8] was inactive.

On to `Cc1[nH]c(CNCCCNc2cc(=O)c3ccccc3[nH]2)c(Br)c1Br`, for which the growth inhibition in experiment [1] was 47%; in experiment [4], 91% (active). Also, the inhibition in experiment [2] is -3%; in experiment [3], 4%. The result in experiment [5], in experiment [6], in experiment [7] and in experiment [8] was inactive.

In the case of `CCOc1c(Br)cc(C)cc1CNCCCNc1nc2ccccc2[nH]1`, the growth inhibition in experiment [1] is 5%; in experiment [4], 93% (active). The figures for the inhibition in experiment [2] and in experiment [3] were 24% and 6%, respectively. Further, the result in experiment [5], in experiment [6], in experiment [7] and in experiment [8] was inactive.

Regarding `O=C(NCCCN1CCC(Cc2ccccc2)CC1)c1cc2c(Cl)nc3ccccc3c2s1`, the growth inhibition in experiment [1] was 40%; in experiment [4] it was 98% (active). Also, the values for the inhibition in experiment [2] and in experiment [3] were 22% and -3%, respectively. Moreover, the outcome in experiment [5], in experiment [6], in experiment [7] and in experiment [8] was inactive.

Turning to `CCCC(C)Nc1nc(C)cc(NCCC(=O)Nc2ccccc2)n1` (stereo not drawn), the growth inhibition is 11% in experiment [1] and 96% (active) in experiment [4]. Moreover, the figures for the inhibition in experiment [2] and in experiment [3] were 12% and -4%, respectively. Also, the outcome in experiment [5], in experiment [6], in experiment [7] and in experiment [8] was inactive.

`O=C(/C=C/c1ccc(Cl)c(Cl)c1)NCCCCN1CCCN(C(=O)Nc2ccc(C(F)(F)F)cc2)CC1`: the growth inhibition was -1% in experiment [1] and 94% (active) in experiment [4]. Further, the inhibition in experiment [2] is 35%; in experiment [3], 5%. Further, the result in experiment [5], in experiment [6], in experiment [7] and in experiment [8] was inactive.

For the compound `Cn1nc(-c2ccc(NC(=O)Nc3cc(C(F)(F)F)cc(C(F)(F)F)c3)c(F)c2)c2cnc(NCCN3CCOCC3)nc21`, the growth inhibition in experiment [1] is 37%; in experiment [4], 94% (active). In addition, the inhibition was 43% in experiment [2] and -6% in experiment [3]. In addition, the result in experiment [5], in experiment [6], in experiment [7] and in experiment [8] was inactive.

For `Cn1nc(-c2ccccc2F)c2cc(C(=O)Nc3cccnc3)sc21`, the growth inhibition in experiment [1] was 82% (active); in experiment [4] it was 92% (active). Further, the values for the inhibition in experiment [2] and in experiment [3] were 5% and 3%, respectively. Further, the outcome in experiment [5], in experiment [6], in experiment [7] and in experiment [8] was inactive.
